Source: the supplement of paper PMC7156485

Each molecule was assayed on HCC1569 (assay: H1.0 immunofluorescence intensity relative to DMSO (% of DMSO); higher = stronger H1.0 induction, active = 140 or more). Settings: concentration: 10 µM; 24 h.
Procedure, shortened: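 In 384-well plates holding 800 HCC1569 or TDF cells per well in RPMI with 10% FBS, compounds were tested at 10 µM for 24 h at 37 °C in triplicate. Fixation used 3.7% formaldehyde. Staining used a rabbit anti-H1.0 antibody with an AlexaFluor 647 secondary, plus DAPI. Each value, H1.0 nuclear intensity or cell number, is a median of replicates shown as percent of the plate control, and HCC1569 values were smoothed for positional effects.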
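Further: TDF is a line of transformed human dermal fibroblasts of mesenchymal origin.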

H1.0 immunofluorescence intensity, inactive:
CNC1C(OC2OC(CO)C(N)C(O)C2O)OC2CC(N)C(OC3C(N)CC(N)C(O)C3O)OC2C1O (stereo unspecified) [Apramycin] 117
NC(=O)c1ccc(-c2nc(-c3ccc4c(c3)OCCO4)c(-c3ccccn3)[nH]2)cc1 122
N#Cc1c(N(CC(=O)[O-])CC(=O)[O-])sc(C(=O)[O-])c1CC(=O)[O-].[Sr+2].[Sr+2] 105
N#Cc1ccc(N2N=C3c4ccc(C(=O)O)cc4CCC3C2C2CCCC2)cc1Cl (stereo unspecified) 101
Cl.Cl.Cl.Cl.NCCCNCCCCNCCCN [Spermine tetrahydrochloride] 86.7
CCCC(=O)O[C@]1(C(=O)CO)CC[C@H]2[C@@H]3CCC4=CC(=O)CC[C@]4(C)[C@H]3[C@@H](O)C[C@@]21C [(11beta)-11,21-dihydroxy-3,20-dioxopregn-4-en-17-yl butyrate] 102
CCOC(=O)CNC(=O)[C@@H]1CCCN1C(=O)Cc1ccccc1 87.1
CCCCCC(O)C=CC1C(O)CC(O)C1CC=CCCCC(=O)O (racemic) 99.4
COc1c(C)c2c(c(O)c1CC=C(C)CCC(=O)O)C(=O)OC2 [Mycophenolic Acid] 116
CC(C)(C)C(=O)OCOC(=O)[C@@H]1N2C(=O)[C@@H](/N=C/N3CCCCCC3)[C@H]2SC1(C)C 115
NCCCCC(NC(CCc1ccccc1)C(=O)O)C(=O)N1CCCC1C(=O)O (stereo unspecified) [Lisinopril] 98.8
